# This is a sample that favours compounds with a hit; in the whole collection about 21% have one here.
# Pf growth 96h: P. falciparum growth inhibition at 96 hour, primary screen for plastid delayed-death inhibitors; P. falciparum luciferase reporter growth, 96 h; actives 6.9% (n = 320,000); Potency, µM (doses to about 28.7 µM), actives largely listed as inhibitors
#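 Cell-based qHTS: luciferase-tagged P. falciparum in erythrocytes (2% hematocrit, 0.05% parasitemia final) incubated with compounds for 96 hours, 37 C, 5% CO2; luciferase detection reagent then added and luminescence measured.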
# Shiga toxin inh: Shiga toxin inhibition | Vero cells, Shiga toxin protein synthesis inhibition reporter | inhibition, % at 38.7 µM | actives 9.2% (n = 290,000); in the data active = inhibition mostly above about 28%, no sharp cut-off; inactive = mostly below about 43%
# Cycloheximide cs: counter-screen hit for Shiga toxin inhibitors, cycloheximide. max response, %. actives 12% (n = 300,000). cell reporter, cycloheximide protein synthesis inhibition counterscreen; in the data active = max response mostly above about 13%, no sharp cut-off; inactive = mostly below about 14%; also: read at 38.3 µM for the half of the compounds with a filed dose
# HCMV inh: blocks human cytomegalovirus replication | HFF cells, HCMV-luciferase reporter, 72 h; hits give low values | activity change, negative = inhibition, % at 57.5 µM | actives 4.5% (n = 410,000); in the data active = activity change below about -60%; inconclusive = no clear call, values can overlap the other calls; inactive = above about -39%
#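 Two-dose cell screen: HFF monolayers treated with compounds and infected with luciferase-expressing HCMV at 1 PFU/cell, 72 h at 37C, then lysed for luciferase measurement.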
# HCV inh: HCV inhibition | Huh7.5.1 HCVcc-Cre infection, luciferase reporter, 44 h | Potency, µM (titrated, usually from 41.8 µM), hits mostly inhibitors | actives 3.4% (n = 340,000) | AID 651820
#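 After 44 h co-culture of compound, cells and HCVcc-Cre (~0.5 moi), substrate is added for 15 min at room temperature and luciferase measured over 15 sec. Cells were seeded at 1,000/well and pre-cultured 4 h.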
# Pf growth 48h: P. falciparum growth inhibition at 48 hours (one generation). Potency, µM (titrated, usually from 28.7 µM), hits mostly inhibitors. actives 5.9% (n = 310,000). AID 504832. P. falciparum luciferase growth in erythrocytes, 48 h
#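 Parasite viability was followed by luminescence of a genomically integrated firefly luciferase. Cultures held 0.1% parasitemia at 2% hematocrit (final), incubated under 5% CO2 at 37 C.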
# Hits are given with their value; n = inactive; u = inconclusive; x = not tested or not shown; ! = a repeat was not active; [ ] = another dose, or the depositor's remark. Unless noted, calls follow the shape of the dose curve; as a rule, active = well fitted inhibition curve with a large enough effect; inconclusive = small, poorly fitted or top-dose-only effect, or another doubt; inactive = no such curve, though single readings can be large or run the other way.
SMILES,Pf growth 96h,Shiga toxin inh,Cycloheximide cs,HCMV inh,HCV inh,Pf growth 48h
Cc1ccc(Cc2nc3ccccc3nc2SCC(=O)Nc2ccc3c(c2)OCO3)cc1,x,x,x,-66,x,x
CC(C)Cn1c(=O)c2ccccc2n2c(CCC(=O)Nc3cccc(Cl)c3)nnc12,x,x,x,n,x,x
COc1ccc(-c2ccc(SCC(=O)NC3CCCC3)nn2)cc1OC,u,52.1,27.1,n,n,n
COc1ccc(S(=O)(=O)Nc2ccc(F)cc2)cc1N(C)S(=O)(=O)c1ccc(Cl)cc1,n,n,n,-72,u,5.2µM
CCS(=O)(=O)c1ccc(O)c(NC(=O)c2cc(-c3ccccn3)nc3ccccc23)c1,x,x,x,n,n,x
Cc1noc(C)c1S(=O)(=O)N(CC(=O)NC1CCCC1)c1ccc(C(C)C)cc1,n,n,n,n,n,n
COc1ccc(CN2CCN(C(=O)Cn3ncn4cccc4c3=O)CC2)c(OC)c1OC,u,n,n,-63.9,u,n
C[C@H](NC(=O)OC(C)(C)C)c1nnc(SCc2c(F)cccc2Cl)o1,x,x,x,-78,x,x
COC(=O)c1ccccc1NC(=O)CC(=O)Nc1ccccc1C(=O)OC,n,n,n,n,n,n
COC(=O)C1=C(c2ccc(OCc3ccccc3)cc2)C[C@@H]2CC[C@H]1N2C(=O)NCCN1CCOCC1,x,x,x,n,n,x
COc1ccc(CN2CCC(=O)N([C@H](CO)CC(C)C)CC2)cc1OC,n,n,n,-68.0,n,n
Cc1cc(C(=O)COc2cccnc2[N+](=O)[O-])c(C)n1-c1ccccc1,n,55.5,58.9,-98.8,n,n
CCN(c1ccccc1)S(=O)(=O)c1ccc(Cl)c(NC(=O)CN(C)Cc2cccc(F)c2)c1,x,x,x,u,8.91µM,x
Cc1ccc(/C(N)=N/OC(=O)c2ccc3c(c2)OCO3)cc1,5.86µM,98.1,73.5,n,u,u
Clc1ccc(N2COC3c4cccc5cccc(c45)C32)cc1 (stereo not drawn),n,49,n,n,n,u
CCOC(=O)C(C)n1cnc2c(nnn2Cc2ccc(Cl)cc2)c1=O (stereo not drawn),8.3µM,n,n,n,n,x
CCC(=O)N1c2ccc(S(=O)(=O)N3CCC(C)CC3)cc2CC1C (stereo not drawn),x,x,x,n,x,x
Cc1noc(C)c1S(=O)(=O)N1CCCC(C(=O)c2cccc(OC(C)C)c2)C1 (stereo not drawn),n,n,n,n,n,u
O=C(c1cn(CC2CCCCC2)nn1)N1CCN(c2ccc(F)cc2)CC1,n,49,30,n,u,n
O=c1oc(-c2ccc(C(F)(F)F)cc2)nn1Cc1cc(Cl)ccc1O,x,n,n,x,x,x
Cc1ccc(OCC(=O)Nc2ccc3c(c2)nc(CCN2CCN(c4ccccn4)CC2)n3C)cc1,x,x,x,-77,x,x
CCCNC(=O)Cn1c(=O)/c(=C\c2ccc(-c3ccc([N+](=O)[O-])cc3)o2)s/c1=C\C(=O)C(C)(C)C,u,n,n,x,u,9.28µM
CCc1cccc(C)c1NC(=O)CSc1nc2ccccc2nc1Cc1ccccc1,x,x,x,-68,x,x
C=C(C)CNC(=S)Nc1cccc(N)n1,n,n,n,n,n,n
Clc1ccc(C(c2nnnn2C2CCCC2)N2CCN(Cc3ccncc3)CC2)cc1 (stereo not drawn),x,n,n,n,n,u
SMILES,Pf growth 96h,Shiga toxin inh,Cycloheximide cs,HCMV inh,HCV inh,Pf growth 48h
C[C@@H]1CC[C@H]2[C@@H](C)C(=O)O[C@@H]3O[C@@]4(C)CC[C@@H]1[C@]32OO4,0.0033µM,n,n,x,n,0.0033µM
CC(C)N1CCN(c2ccc(S(=O)(=O)N3CCOCC3)cn2)CC1,u,n,n,n,n,n
CCN(CC)CCn1c2c(c(SCC(=O)Nc3ccccc3Cl)nc1=O)CCC2,u,x,x,n,n,n
COc1ccc(NC(=O)c2ccc(OC)c(S(=O)(=O)N3CCCCC3C)c2)cn1 (stereo not drawn),u,x,x,n,u,u
Cc1ccc2nc(NC(=O)COC(=O)c3ccncc3)sc2c1,n,66,35,n,n,n
CCN(CC)CCCNC(=O)CSc1c2c(nc3cc(Cl)ccc13)CCCC2,n,n,n,-107.0!,10µM,u
CC(=O)c1ccc(S(=O)(=O)N2CCCCC2C(=O)O)cc1 (stereo not drawn),u,n,n,n,n,n
S=c1nc(-c2ccccc2)oc2c1CCCC2,n,94.6,59.6,n,n,n
COc1ccc(CN2C(=O)C(n3c(C)ccc3C)c3ccccc32)cc1 (stereo not drawn),x,x,x,n,x,x
COc1cccc(-c2nc(=S)c3c(o2)CCCC3)c1,n,120.4,42.2,n,n,n
S=C(NCc1cccs1)Nc1cccc(Cl)c1,u,n,n,-69,n,u
CCOC(=O)[C@]12Cc3cc(C)ccc3[C@H]1N(Cc1ccccc1)C(=O)c1cc(F)c(F)cc12,x,x,x,-108.7,x,x
CCOC(=O)C1CCCN(c2nc3c(S(=O)(=O)c4ccc(C)c(C)c4)nnn3c3ccc(Cl)cc23)C1 (stereo not drawn),x,x,x,n,x,x
COc1ccc(S(=O)(=O)Nc2cccc(-c3ccc(N4CCC(C)CC4)nn3)c2)cc1OC,x,x,x,n,x,x
O=[N+]([O-])c1ccc(O)c(C(C#Cc2ccccc2)N2CCOCC2)c1 (stereo not drawn),n,66.2,25.9,n,n,n
CN(CCNC(=O)C1CC(=O)N(c2ccc(F)c(Cl)c2)C1)Cc1ccccc1 (stereo not drawn),x,n,n,-67.3,n,u
CCCc1ccc(/C=C2\C(=O)c3ccccc3C(O)=C2C(=O)OCC)cc1,u,n,19.9,x,n,4.65µM
Cc1ccc(CNC(=O)CSc2cc(C)[nH]c(=O)n2)cc1,x,x,x,n,x,x
CSc1ccc(Cn2c(C)c(C(=O)NCc3cccc(C(F)(F)F)c3)sc2=O)cc1,x,x,x,n,x,x
C=C(C)CSc1nnc([C@H](CCSC)NC(=O)OC(C)(C)C)o1,10µM,n,n,n,n,x
COc1ccc(CN2CCC(=O)N([C@H](CO)c3ccccc3)CC2)cc1OC,n,n,n,n,n,n
CC(Sc1nnc(-c2cccnc2)o1)C(=O)NC1CCCCC1 (stereo not drawn),n,x,x,n,n,n
CCCCOc1ccc(C(=O)N/C(=C\c2cccc([N+](=O)[O-])c2)C(=O)OCCC)cc1,1.7µM,n,n,n,n,u
CCC(=O)N(CCC1(C(C)C)CCOC(C)(C)C1)C(C)c1cccs1 (stereo not drawn),u,n,n,n,n,u
COc1ccc(S(=O)(=O)N/N=C\c2ccc([N+](=O)[O-])o2)c(OC)c1,10µM,n,n,n,n,n
SMILES,Pf growth 96h,Shiga toxin inh,Cycloheximide cs,HCMV inh,HCV inh,Pf growth 48h
CCOc1ccc(N2CC(C(=O)NCCc3ccccc3)CC2=O)cc1 (stereo not drawn),u,n,n,n,n,n
COc1cccc(Nc2nc(C(N)Cc3ccc(F)cc3)cs2)n1 (stereo not drawn),x,x,x,n,x,x
COc1ccccc1NC(=O)CSc1oc(-c2ccco2)nc1S(=O)(=O)c1ccc(C)cc1,x,x,x,n,x,x
CC(C)C[C@H](NC(=O)OC(C)(C)C)c1nnc(SCc2ccccc2)o1,x,n,n,n,n,8.3µM
CC(C)c1ccc(N2C(=O)CSC23C(=O)N(C)c2ccccc23)cc1 (stereo not drawn),x,x,x,n,x,x
Cc1ccc(C(=O)CSc2cc(C)[nH]c(=O)n2)cc1,n,84,37,n,n,n
COc1ccc(C(C)=O)cc1CSc1nc(Nc2ccc(F)c(F)c2)c2ccccc2n1,x,x,x,n,x,x
